Laboratory results taken from publication PMC5700166.
Changes are numbered by the printed parent chain.

Experiments:
Test in all cases: protein-binding microarray (PBM); PBM: ~300 nM protein, 6 mM HEPES pH 7.8, 80 mM KCl, 0.5 mM EDTA, 0.5 mM EGTA, 6% glycerol, 35 ng/ul poly-dIdC, 1% milk, 1 h, room temperature; Ap Aiptasia and Nv Nematostella (sea anemones) / Co Capsaspora / Aq Amphimedon (sponge) / Dm Drosophila / Hu human; RHD is the Rel homology domain; high values mean tight binding
Conditions in all cases: dsDNA, one strand shown
GST-Ap-NF-kB RHD = target: T1, GST-Ap-NF-kB RHD (Exaiptasia pallida (Aiptasia), UniProt A0A913YAJ5 2-422)
T1 sequence: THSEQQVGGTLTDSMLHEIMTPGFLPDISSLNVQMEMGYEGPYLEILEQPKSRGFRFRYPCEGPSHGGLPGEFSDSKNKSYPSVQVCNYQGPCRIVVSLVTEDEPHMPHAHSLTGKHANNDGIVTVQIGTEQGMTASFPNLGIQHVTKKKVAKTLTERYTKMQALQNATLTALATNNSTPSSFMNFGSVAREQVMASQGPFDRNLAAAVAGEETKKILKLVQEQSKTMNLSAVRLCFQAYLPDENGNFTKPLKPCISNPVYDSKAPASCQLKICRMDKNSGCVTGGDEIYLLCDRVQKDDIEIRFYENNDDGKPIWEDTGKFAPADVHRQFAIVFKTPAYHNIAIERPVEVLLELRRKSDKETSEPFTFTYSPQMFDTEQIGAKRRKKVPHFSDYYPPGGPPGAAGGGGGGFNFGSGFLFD

[1] = target: T2, GST-Nv-NF-kB (Cys allele) (Nematostella vectensis, UniProt E5G601 2-411)
T2 sequence: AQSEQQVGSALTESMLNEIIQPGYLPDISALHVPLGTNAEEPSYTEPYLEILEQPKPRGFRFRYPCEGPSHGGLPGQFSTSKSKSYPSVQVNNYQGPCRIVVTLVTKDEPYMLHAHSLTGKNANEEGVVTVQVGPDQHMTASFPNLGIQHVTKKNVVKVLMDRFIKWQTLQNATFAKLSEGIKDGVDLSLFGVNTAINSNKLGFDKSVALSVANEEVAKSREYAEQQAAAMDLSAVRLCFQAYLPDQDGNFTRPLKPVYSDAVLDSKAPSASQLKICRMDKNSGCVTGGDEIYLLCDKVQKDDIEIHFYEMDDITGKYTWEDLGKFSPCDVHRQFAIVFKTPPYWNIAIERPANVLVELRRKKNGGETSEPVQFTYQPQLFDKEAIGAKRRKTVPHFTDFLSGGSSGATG

[2] = target: T3, GST-Nv-NF-kB (Ser allele) (Nematostella vectensis, UniProt A7UNT2 2-411)
T3 sequence: T2 sequence with Q21R, C66S, S207N, E215Q, V217A, E225K, A268E, D399E

GST-Co-NF-kB = target: T4, GST-Co-NF-kB (Capsaspora owczarzaki, UniProt F1ARL5 200-546)
T4 sequence: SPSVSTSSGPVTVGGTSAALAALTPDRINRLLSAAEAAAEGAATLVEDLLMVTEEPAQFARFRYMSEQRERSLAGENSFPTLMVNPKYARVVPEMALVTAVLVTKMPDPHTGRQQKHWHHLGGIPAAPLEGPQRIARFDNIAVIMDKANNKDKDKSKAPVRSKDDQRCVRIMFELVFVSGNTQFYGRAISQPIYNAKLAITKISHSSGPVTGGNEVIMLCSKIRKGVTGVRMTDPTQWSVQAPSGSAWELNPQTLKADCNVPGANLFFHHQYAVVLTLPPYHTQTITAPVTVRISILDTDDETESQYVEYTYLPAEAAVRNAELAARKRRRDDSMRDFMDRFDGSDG

GST-Aq-NF-kB = target: T5, GST-Aq-NF-kB (Amphimedon queenslandica, UniProt A9Y5G7 2-389)
T5 sequence: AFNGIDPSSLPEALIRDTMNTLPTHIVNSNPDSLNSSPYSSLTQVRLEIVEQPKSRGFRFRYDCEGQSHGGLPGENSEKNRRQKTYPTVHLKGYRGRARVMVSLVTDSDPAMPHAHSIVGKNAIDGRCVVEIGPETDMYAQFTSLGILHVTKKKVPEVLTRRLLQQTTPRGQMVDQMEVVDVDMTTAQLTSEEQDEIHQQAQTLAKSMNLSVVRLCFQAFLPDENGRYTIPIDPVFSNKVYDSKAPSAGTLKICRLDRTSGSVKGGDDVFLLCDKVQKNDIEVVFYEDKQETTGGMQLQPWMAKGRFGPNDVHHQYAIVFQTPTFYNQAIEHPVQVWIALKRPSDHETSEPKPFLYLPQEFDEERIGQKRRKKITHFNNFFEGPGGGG

GST-Hu-p50 = GST-Hu-p50 (Homo sapiens, UniProt P19838 7-356)
GST-Hu-p50, sequence (P19838 7-356): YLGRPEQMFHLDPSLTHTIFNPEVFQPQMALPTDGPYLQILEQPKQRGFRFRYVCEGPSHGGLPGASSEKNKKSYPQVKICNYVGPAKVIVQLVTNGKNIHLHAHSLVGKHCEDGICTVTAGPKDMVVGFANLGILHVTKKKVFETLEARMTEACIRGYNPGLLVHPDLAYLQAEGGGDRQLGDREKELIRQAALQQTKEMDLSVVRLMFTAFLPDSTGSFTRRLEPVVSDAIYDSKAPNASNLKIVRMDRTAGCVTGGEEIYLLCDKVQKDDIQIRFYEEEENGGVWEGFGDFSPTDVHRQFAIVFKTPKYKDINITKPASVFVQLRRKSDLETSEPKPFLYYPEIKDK

GST-Dm-Relish = target: T6, GST-Dm-Relish (Drosophila melanogaster, UniProt Q94527 99-473)
T6 sequence: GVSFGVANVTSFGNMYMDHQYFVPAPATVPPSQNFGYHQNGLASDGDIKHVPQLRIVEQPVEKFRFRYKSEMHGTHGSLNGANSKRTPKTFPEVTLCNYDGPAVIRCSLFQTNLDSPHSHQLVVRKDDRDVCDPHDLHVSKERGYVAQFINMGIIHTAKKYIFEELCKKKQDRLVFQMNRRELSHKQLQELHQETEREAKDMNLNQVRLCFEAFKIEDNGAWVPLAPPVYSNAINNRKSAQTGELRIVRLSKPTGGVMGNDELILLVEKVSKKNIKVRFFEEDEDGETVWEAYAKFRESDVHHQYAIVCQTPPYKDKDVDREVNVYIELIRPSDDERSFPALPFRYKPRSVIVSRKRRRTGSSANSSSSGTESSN

Sequence	binding signal (GST-Ap-NF-kB RHD) [z-score]	binding signal [1] [z-score]	binding signal [2] [z-score]	binding signal (GST-Co-NF-kB) [z-score]	binding signal (GST-Aq-NF-kB) [z-score]	binding signal (GST-Hu-p50) [z-score]	binding signal (GST-Dm-Relish) [z-score]
CCGATTAACATCAGGGGAGACAATGATGTTAATCGGGTCTTGATTCGCTTGACGCTGCTG	3.1	3.18	4.37	4.18	2.2	2.14	–
CCGATTAACATCAAGGTGGGAATTGATGTTAATCGGGTCTTGATTCGCTTGACGCTGCTG	1.55	3.21	2.3	2.52	1.99	1.71	–
CCGATTAACATCAGATATTACCCTGATGTTAATCGGGTCTTGATTCGCTTGACGCTGCTG	2.58	3.48	3.01	2.75	4.82	2.16	–
CCGATTAACATCAAGAAATTCCGTGATGTTAATCGGGTCTTGATTCGCTTGACGCTGCTG	–	–	–	–	1.24	1.41	–
CCGATTAACATCAGCTAGTCCCTTGATGTTAATCGGGTCTTGATTCGCTTGACGCTGCTG	3.99	3.63	2.09	–	3.06	2.73	–
CCGATTAACATCAGGAGATTCCATGATGTTAATCGGGTCTTGATTCGCTTGACGCTGCTG	–	–	–	–	1.66	–	–
CCGATTAACATCAGAATTCTCCCTGATGTTAATCGGGTCTTGATTCGCTTGACGCTGCTG	2.74	4.1	3.64	2.57	4.02	3.58	–
CCGATTAACATCAGGGAAATGTATGATGTTAATCGGGTCTTGATTCGCTTGACGCTGCTG	3.08	4.81	4.88	3.3	4.45	3.4	–
CCGATTAACATCAGACATTTCCCTGATGTTAATCGGGTCTTGATTCGCTTGACGCTGCTG	2.94	4.75	4.39	3.17	5.41	3.59	–
CCGATTAACATCATAAATCCCCATGATGTTAATCGGGTCTTGATTCGCTTGACGCTGCTG	6.78	7.56	9.37	3.91	5.14	7.11	7.13
CCGATTAACATCATCCTGGGAAATGATGTTAATCGGGTCTTGATTCGCTTGACGCTGCTG	1.13	2.18	1.37	2.72	1.03	1.74	–
CCGATTAACATCATGGGGAGGAATGATGTTAATCGGGTCTTGATTCGCTTGACGCTGCTG	3.58	3.68	4.26	6.46	2.28	2.59	–
CCGATTAACATCATGGGGGAAAATGATGTTAATCGGGTCTTGATTCGCTTGACGCTGCTG	5.67	6.78	9.23	10.9	5.39	6.88	3.09
CCGATTAACATCAGTATGGGAAATGATGTTAATCGGGTCTTGATTCGCTTGACGCTGCTG	1.32	2.39	2.22	2.14	1.79	1.28	–
CCGATTAACATCAGTGGGAAAAATGATGTTAATCGGGTCTTGATTCGCTTGACGCTGCTG	2.21	3.95	4.53	4.81	2.62	3.34	–
CCGATTAACATCAGAAAAACCCCTGATGTTAATCGGGTCTTGATTCGCTTGACGCTGCTG	7.98	8.56	7.56	2.03	7.67	7.6	9.4
CCGATTAACATCAAGTACGGGAATGATGTTAATCGGGTCTTGATTCGCTTGACGCTGCTG	1.11	2.04	1.41	2.85	3.24	1.22	–
CCGATTAACATCAAAAATTCCCTTGATGTTAATCGGGTCTTGATTCGCTTGACGCTGCTG	6.05	9.28	8.71	4.19	7.62	6.22	7.19
CCGATTAACATCATGTTAGGGAATGATGTTAATCGGGTCTTGATTCGCTTGACGCTGCTG	1.38	3.63	2.76	1.51	4.43	2.03	–
CCGATTAACATCAAAATATCCCCTGATGTTAATCGGGTCTTGATTCGCTTGACGCTGCTG	8.8	9.37	11	5.38	7.25	7.09	8.53
CCGATTAACATCAGGGGGAAGACTGATGTTAATCGGGTCTTGATTCGCTTGACGCTGCTG	5.87	6.01	6.96	8.23	5.25	6.29	4.92
CCGATTAACATCAAGATACCCCCTGATGTTAATCGGGTCTTGATTCGCTTGACGCTGCTG	7.1	4.31	5.25	4.96	4.36	4.66	4.14
CCGATTAACATCAGATGGGAAAATGATGTTAATCGGGTCTTGATTCGCTTGACGCTGCTG	2.47	4.24	5.39	2.47	2.28	2.37	–
CCGATTAACATCAGGGGGAGAACTGATGTTAATCGGGTCTTGATTCGCTTGACGCTGCTG	6.04	5.02	6.45	7.22	4.8	5.85	6.51
CCGATTAACATCAGGGAAACAAATGATGTTAATCGGGTCTTGATTCGCTTGACGCTGCTG	1.7	3.05	3.17	4.61	3.12	1.97	–
CCGATTAACATCATCCCTCCCCATGATGTTAATCGGGTCTTGATTCGCTTGACGCTGCTG	3.84	2.72	2.58	3.09	2.55	1.83	–
